# Laboratory results from PubChem BioAssay AID1063 (University of Pittsburgh Molecular Library Screening Center, 2008).
# The campaign covered roughly 200,000 compounds. About 18,000 (9%) were called active. The full list was thinned out, with actives kept by preference. Unmarked numbers belong to inactive results. Cut-off read from the data, not from the text of the source: active = inhibition above about 50%; inactive = the rest.
# Assay: Leishmania major promastigote growth inhibition, primary screen (AID 1063);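 note: promastigotes grown with compound for 44 hours at 28 °C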
# Settings: Leishmania major promastigotes, resazurin fluorescence viability; at 10 µM; stronger effect = higher value
row,SMILES,inhibition
1,Cc1cccc(C(=O)N2CCc3c([nH]c4ccccc34)C2CC(C)C)n1 (stereo unspecified),31.8%
2,O=C(CN1CCOCC1)Nc1c(Cl)cc(Cl)cc1Cl,-3.49%
3,CCCC(=O)NC(C)C(c1cccs1)N1CCN(c2ccccc2)CC1 (stereo unspecified),21.8%
4,CC(=O)NC1C(Oc2ccc(C)cc2)OC2COC(c3ccco3)OC2C1O (stereo unspecified),54.2% (active)
5,CCOC(=O)C1=C(C)N=C2c3ccccc3C(=O)C2C1c1ccc(Br)cc1 (stereo unspecified),99.4% (active)
6,O=Cc1ccc(Oc2cccc(C(F)(F)F)c2)nc1,6.6%
7,CC(=O)C1C(c2ccc(Cl)cc2)NC(=O)NC1(O)C(F)(F)F (stereo unspecified),-4.84%
8,CCCCCCCCCOC1OC(CO)C(O)C(O)C1NC(C)=O (stereo unspecified),16.4%
9,COc1ccc(C[C@H]2CN3C(=NC[C@H]3C)N2CCNC(=O)CCC2CCCCC2)cc1,31.8%
10,O=C(CS(=O)(=O)c1ccccc1)Nc1ccc(S(=O)(=O)Nc2ccccn2)cc1,-6.61%
11,COc1ccc(NC(=O)Nc2ccc3nsnc3c2)cc1,5.81%
12,O=C(/C=C/c1ccc(F)cc1)NCCNC(=O)/C=C/c1ccc(F)cc1,-1.31%
13,N/C(=N\OC(=O)N1c2ccccc2Sc2ccccc21)c1ccc(Br)cc1,26%
14,COc1ccc(C(=O)NC(Cc2ccc(OC(=O)c3ccc(OC)cc3)cc2)C(=O)O)cc1 (stereo unspecified),-3.89%
15,CCC(=O)/C(=C(/O)c1ccccc1)c1nc2ccccc2[nH]1,-5.9%
16,Cc1noc(COc2ccccc2OCC(O)CNC(C)(C)C)n1 (stereo unspecified),5.97%
17,CCOC(=O)Cc1csc(NC(=O)CSc2ccc(Br)cc2)n1,77.7% (active)
18,Cn1c(C(=O)NCCCN2CCCCC2)cc2sccc21,74.1% (active)
19,Cc1ccc(C(C[N+](=O)[O-])c2c(C)cc3ccccn23)cc1 (stereo unspecified),100% (active)
20,COc1cccc(/C=N/NC(=O)c2cccc([N+](=O)[O-])c2)c1OS(=O)(=O)c1ccc(C)cc1,55.1% (active)
21,CCN1C(=O)C(CC(=O)Nc2cc(C)ccc2C)SC1=Nc1ccc(S(N)(=O)=O)cc1 (stereo unspecified),10.5%
22,CN(C)c1ccc(CNC23CN4CN(CN(C4)C2)C3)cc1,-1.82%
23,CC1CCN(CCC(=O)Nc2ccccc2)CC1,18.3%
24,O=C(NCCCNc1ccc([N+](=O)[O-])cc1Cl)c1ccccc1F,11.1%
25,Cc1[nH]c2ccccc2c1SCC(=O)Nc1nccs1,2.27%
26,NS(=O)(=O)c1ccc(CCNC(=O)c2ccc(Cl)cc2[N+](=O)[O-])cc1,6.41%
